Compounds with a hit are over-represented: about 2.1% of the library has one in this group of screens.
TDP-43 yeast inh – TDP-43 toxicity inhibition in yeast | 410,000 tested, 1.8% active | TDP-43 expressing yeast growth rescue, BacTiter-Glo, 24 h | Potency, µM (series often up to 46.1 µM), without a hit: at the highest dose growth rescue (activation), actives largely listed as activators | AID 652104; also: % of control where 0% means no effect; nearly all actives have a fitted effect of over 50% in size
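Yeast expressing TDP-43 (pregrown in raffinose, seeded at OD600=0.02 in galactose medium) exposed to compounds 24 hr at 30 deg C. Growth read by BacTiter-Glo luminescence; rescue of toxicity appears as increased signal.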
Abeta rescue – compounds reversing amyloid beta toxicity in yeast | yeast expressing A-beta42, growth rescue, OD600, 48 h; response scale: 0% DMSO, 100% iron-clioquinol control | Potency, µM (highest dose often 46.1 µM), usual class: activators | 410,000 tested, 0.063% active | AID 1347071; also: nearly all actives have a fitted effect of over 55% in size
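Yeast growth medium received pinned compounds, then yeast cells expressing toxic A-beta were added; plates incubated at 30 C for 48 hr. Growth read as absorbance at 600 nm, normalized to DMSO and equimolar FeCl3 plus clioquinol controls.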
aSyn yeast inh – inhibitors of alpha-synuclein toxicity in yeast; Yeast expressing alpha-synuclein, growth rescue, BacTiter-Glo, 24 h; Potency, µM (series often up to 46.1 µM), for the others: top-dose growth rescue (activation), actives largely listed as activators; 370,000 tested, 0.14% active; also: % of control where 0% means no effect; nearly all actives have a fitted effect of over 65% in size
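Rescue of yeast growth: cells expressing toxic alpha-synuclein, induced in galactose at OD600 0.02, incubated with compound 24 h at 30 C. ATP luminescence quantified growth; inhibitors of toxicity appear as activators.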
FUS yeast rescue – suppressors of FUS proteinopathy in yeast | S. cerevisiae FUS-expressing, growth rescue, OD600, 24 h | Potency, µM (titrated, usually from 76.6 µM), usual class: activators | 390,000 tested, 0.24% active;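 also: plate controls were DMSO vehicle for no effect and reference control for full effect; nearly all actives have a fitted effect of over 55% in size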
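Quantitative HTS measuring growth restoration of FUS-toxic yeast. Galactose-induced cells (OD 0.005) were exposed 24hr at 30C to compounds at several concentrations, then absorbance at 600 nm was recorded.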
Active calls of the source: *; ! = not confirmed by another sample; [ ] = dose if it differs, or a comment. Calls follow the shape of the dose curve; as a rule, active = well fitted curve in the direction sought with a large enough effect; inconclusive = small, poorly fitted or top-dose-only effect, or another doubt; inactive = no such curve, though single readings can be large; an effect the other way counts as inactive or inconclusive. Potency is read from the fitted curve at half-maximal effect.

`CC(C(=O)Nc1cccc(C#N)c1)n1nc(-c2ccccc2)c2c(c1=O)CCCC2` (configuration not stated) gave TDP-43 yeast inh 28%, Abeta rescue inactive and FUS yeast rescue inconclusive.
For CC1CCN(C(c2ccc(N(C)C)cc2)c2nnnn2Cc2ccc(F)cc2)CC1 (configuration not stated) the results were TDP-43 yeast inh -1%, Abeta rescue inactive, aSyn yeast inh 0% and FUS yeast rescue inactive.
`CC(=O)c1cccc(NC(=O)c2nc(-c3ccccc3)n(-c3cccc(Cl)c3)n2)c1` gave TDP-43 yeast inh 35µM*, Abeta rescue inactive and FUS yeast rescue inconclusive.
For O=S(=O)(c1cccc(-c2csc(-c3ccccc3)n2)c1)N1CCOCC1 the results were TDP-43 yeast inh -2%, Abeta rescue inactive, aSyn yeast inh 8% and FUS yeast rescue inactive.
O=C(NCCS(=O)(=O)N1CCN(c2ccc(F)cc2)CC1)c1cccc(C(F)(F)F)c1 was read as TDP-43 yeast inh 10µM*, Abeta rescue inconclusive and FUS yeast rescue inactive.
Screening COC(=O)c1cc(C)nc2c1c(=O)nc(SCc1c(C)cc(C)cc1C)n2C1CC1 returned TDP-43 yeast inh inconclusive, Abeta rescue inactive and FUS yeast rescue inactive.
`Nc1nc2ccc(O)cc2s1` gave TDP-43 yeast inh -3%, Abeta rescue inactive and aSyn yeast inh 3%.
Screening CCOc1ccccc1NC(=O)N(Cc1ccc(F)cc1)C1CCN(CC)CC1 returned TDP-43 yeast inh 16%, Abeta rescue inactive and FUS yeast rescue inactive.
COc1ccc(-c2cc3ccccc3[nH]2)cc1 was read as TDP-43 yeast inh 1%, Abeta rescue inactive, aSyn yeast inh -10% and FUS yeast rescue inactive.
Screening O=C(CCCl)Nc1nc2c(s1)CCc1ccccc1-2 returned TDP-43 yeast inh 22µM*, Abeta rescue inactive, aSyn yeast inh 15% and FUS yeast rescue inactive.
COc1ccc(C2C(=O)N(C3CCCCC3)CC(=O)N2CCC2=CCCCC2)cc1 (configuration not stated) was read as TDP-43 yeast inh 0%, Abeta rescue inactive and FUS yeast rescue inactive.
COC(=O)[C@H]1C[C@]2(C/C=C(\C)CCC=C(C)C)c3ccccc3N[C@H]2N1 was read as FUS yeast rescue inactive.
`O=C(N/N=C/c1ccncc1)c1ccccc1OCc1ccc(Br)cc1` gave TDP-43 yeast inh 32µM*, Abeta rescue inactive, aSyn yeast inh 26% and FUS yeast rescue inactive.
For Oc1cccc(/C=C/c2ccc3cccc(O)c3n2)c1 the results were TDP-43 yeast inh 13µM*, Abeta rescue inconclusive, aSyn yeast inh inconclusive and FUS yeast rescue inactive.
For COc1ccc(CCNC(=O)c2ccc3c(c2)sc2nc(-c4ccccc4)cn23)cc1OC the results were TDP-43 yeast inh 7%, Abeta rescue inactive and FUS yeast rescue inactive.
`CCCn1nc(C(=O)NCC2COc3ccccc3O2)c2ccccc2c1=O` (configuration not stated) gave TDP-43 yeast inh 22µM*, Abeta rescue inactive, aSyn yeast inh 2%[1.84 µM] and FUS yeast rescue inactive.
CC(C)(C)OC(=O)N[C@@H](Cc1ccccc1)c1nnc(S(=O)(=O)Cc2cccc(F)c2)o1 was read as TDP-43 yeast inh 5µM*, Abeta rescue inactive, aSyn yeast inh -8% and FUS yeast rescue inactive.
Cn1nnnc1SCCNCc1cc(Br)ccc1OCc1ccccc1Cl was read as TDP-43 yeast inh -33%, Abeta rescue inactive and FUS yeast rescue inactive.
Screening COc1ccc(N2COC3c4cccc5cccc(c45)C32)cc1 (configuration not stated) returned TDP-43 yeast inh 11µM*, Abeta rescue inactive, aSyn yeast inh -6% and FUS yeast rescue inactive.
Screening COc1ccc(OC)c(Nc2nc(-c3cccs3)cs2)c1 returned TDP-43 yeast inh 16µM*, Abeta rescue inactive, aSyn yeast inh 8% and FUS yeast rescue inactive.
`Cc1cc(/C=C2\NC(=S)N(C)C2=O)ccc1N1CCCC1` gave TDP-43 yeast inh -9%[0.397 µM], Abeta rescue inactive, aSyn yeast inh -1% and FUS yeast rescue inactive.
`O=C(C1CCC(Cn2c(=O)c3sccc3n(Cc3ccccc3)c2=O)CC1)N1CCCCC1` (configuration not stated) gave TDP-43 yeast inh -16%, Abeta rescue inactive and FUS yeast rescue inactive.
CCN(CC)C(=O)c1sc(NC(=O)C(C)Sc2nc(-c3ccccc3)cc(C(F)(F)F)n2)c(C(=O)OC)c1C (configuration not stated) was read as TDP-43 yeast inh -4%, Abeta rescue inactive and FUS yeast rescue inconclusive.
`O=C1CC(=Nc2ccccc2)NN1c1ccccc1` gave TDP-43 yeast inh 16µM*, Abeta rescue inconclusive, aSyn yeast inh 12% and FUS yeast rescue 13µM*.
Screening COc1cc2ncc3c(-c4ccccc4)nn(-c4ccc(C)cc4)c3c2cc1OC returned TDP-43 yeast inh 7.1µM*, Abeta rescue inactive and FUS yeast rescue inactive.
Screening Oc1ccc(-c2nc3ccccc3s2)cc1 returned TDP-43 yeast inh 35µM*, Abeta rescue inactive, aSyn yeast inh -17% and FUS yeast rescue inactive.
For Cc1cccc(OCCCCn2c(C3CC(=O)N(c4ccc(C)cc4C)C3)nc3ccccc32)c1 (configuration not stated) the results were TDP-43 yeast inh 32µM*, Abeta rescue inactive and FUS yeast rescue inconclusive.
Screening COc1ccc(/C=C/C(=O)NC2=NCCS2)c(OC)c1 returned FUS yeast rescue inactive.
Screening CC(C)(C)c1ccc(OCC(=O)NNC(=S)NC(=O)c2ccccc2[N+](=O)[O-])c(Br)c1 returned TDP-43 yeast inh 18µM*, Abeta rescue inactive, aSyn yeast inh inconclusive and FUS yeast rescue inactive.
Screening CCCCC(=O)NNC(=S)NC(=O)c1cccc([N+](=O)[O-])c1 returned TDP-43 yeast inh 14µM*, Abeta rescue inactive, aSyn yeast inh inconclusive and FUS yeast rescue inactive.
Screening O=C(c1ccccc1)N1CCN(c2ncccn2)CC1 returned TDP-43 yeast inh 0%, Abeta rescue inactive, aSyn yeast inh 10% and FUS yeast rescue inactive.
COc1ccc(N2CCN(C(=S)NC(=O)c3cccs3)CC2)c([N+](=O)[O-])c1 was read as TDP-43 yeast inh 22µM*, Abeta rescue inconclusive, aSyn yeast inh 9% and FUS yeast rescue inactive.
For Cc1nc(NC(=O)c2ccco2)sc1-c1csc(Nc2ccc(Cl)cc2)n1 the results were TDP-43 yeast inh inconclusive, Abeta rescue inactive, aSyn yeast inh -6% and FUS yeast rescue 22µM*.
CCc1nc2ccc(C(=O)N3CCN(c4ccccc4F)CC3)cc2nc1CC was read as TDP-43 yeast inh 20µM*!, Abeta rescue inactive, aSyn yeast inh 1% and FUS yeast rescue inconclusive.
Screening CN(C)c1cc(-c2ccc(C#N)cc2)oc(=O)c1Cl returned TDP-43 yeast inh 30%, Abeta rescue inactive, aSyn yeast inh -5% and FUS yeast rescue inactive.
Clc1ccc2[nH]c(-c3ccccc3)cc2c1 was read as TDP-43 yeast inh 11µM*, Abeta rescue inconclusive, aSyn yeast inh -16% and FUS yeast rescue inactive.
CNC(=O)/C(C#N)=C/c1c(N2CCN(c3ccccc3)CC2)nc2c(C)cccn2c1=O was read as TDP-43 yeast inh -2%, Abeta rescue inactive, aSyn yeast inh 3% and FUS yeast rescue inactive.
